Laboratory results published in PubChem BioAssay (NCI).
This is part of a sample that, as a whole, favours compounds with a hit. Of some 83,000 tested, about 20% had one in any assay.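 Results are percent growth after 48 hours of single-concentration exposure. 100 means growth as in untreated cells, lower positive values show inhibition; negative values down to -100 show cell death.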 A number with no mark means an inactive call. Calls of active or inactive are those of the source. How the source made its calls: active means growth percent below 10; inactive means the rest.

system: HL-60(TB) leukemia; experiment: NCI-60 one-dose screen, 48 h (100 = growth as untreated, 0 = no growth, -100 = all killed); conditions: 10 µM unless noted

SMILES | growth
c1ccc(-c2ccc(-c3nc4ccccc4[nH]3)cc2)cc1 | 66.7%
Cc1cc(N/N=C/c2nc(-c3ccc(Cl)cc3)oc2C)c2cc(Br)ccc2n1 | 59%
O=c1[nH]c(CN2CCN(c3cccc(Cl)c3)CC2)nc2cc(Cl)ccc12 | 116%
CCn1cc(C(=O)O)c(=O)c2cc(F)c(N3CCN(S(=O)(=O)c4ccc(Cl)cc4)CC3)cc21 | 8.96% (active)
C=C1C(=O)O[C@H]2[C@H]1CC/C(COC(=O)/C=C\C(=O)NCc1ccc(Cn3c(=O)sn(CCCCC)c3=O)cc1)=C\CC[C@@]1(C)O[C@@H]21 | -17.6% (active)
CCOC(=O)C1=C(c2ccccc2)N=c2s/c(=C/c3ccc(Br)cc3)c(=O)n2C1c1ccc(O)cc1 (stereo not given) | 94.9%
N#C/C(=C\c1c(-c2ccccc2)[nH]c2ccccc12)S(=O)(=O)c1ccccc1 | -4.39% (active)
CCN1C(=O)N(CC)C2C1NC(=S)N2/N=C/c1ccc(C(F)(F)F)cc1 (stereo not given) | 78.8%
CC1=CC(=Nc2ccc(N(C)C)cc2)C=C(C)C1=O | 42.8%
CSc1nsc(N)n1 | 105%
CC1(C)CC(OCCCC[P+](c2ccccc2)(c2ccccc2)c2ccccc2)CC(C)(C)N1O | -37.4% (active)
CN(C)/C(N)=N/N=C(\c1ccccc1)c1ccccn1 | 98.5%
O=C(Nc1ccc(NC(=O)c2cc(=O)[nH]c3ccccc23)cc1)Nc1cccc(Cl)c1 | 78.7%
O=C(O/C(=C/c1ccccc1)C(F)(F)F)c1ccccc1 | 32.3%
CCNc1nc2c(cnn2C)c(=O)[nH]1 | 94.3%
O=[N+]([O-])c1ccc(Oc2ccc(-c3ccccc3)cc2)cc1 | 78.7%
Cn1cc2c(c1)-c1nc(Nc3ccccc3)ncc1CC2 | 97.3%
NC(=O)c1cc(Br)ccc1NC(=O)/C=C/c1ccccc1 | -22.9% (active)
CC(C)c1ccc(-n2c(=S)[nH]c3sc4cc(O)ccc4c3c2=O)cc1 | 99.4%
O=C(N/N=C\c1cc(Cl)ccc1[N+](=O)[O-])c1ccco1 | 107%

SMILES | growth
CC(=O)c1sc2c(c1OC(=O)c1ccc(Cl)cc1Cl)c(=O)n(-c1ccccc1)c(=S)n2-c1ccccc1 | -31.9% (active)
C#Cc1c(I)n(C2OC(CO[Si](C)(C)C(C)(C)C)C3OC(C)(C)OC32)c(=O)[nH]c1=O (stereo not given) | 20.1%
O=C(CCCCCCCCC(=O)N/N=C\c1ccccc1O)N/N=C\c1ccccc1O | 14.8%
O=C(Nc1cccc(C(F)(F)F)c1)Nc1ccc(OCc2nnc(-c3ccc(Cl)cc3)o2)c(F)c1 | 92.5%
CCCC(=O)NNc1[nH]c(-c2ccc(OC)cc2)cc1C(=O)OCC | -27.7% (active)
CC[C@]12C=CCN3CC[C@@]4(c5ccc(OC)cc5N(C)[C@H]4[C@@](O)(C(=O)OC)[C@@H]1OC(=O)CCC[P+](c1ccccc1)(c1ccccc1)c1ccccc1)[C@@H]32 | -53.1% (active)
COc1cnc2c(c1)C(=O)c1c-2n(CCCn2ccnc2)c(=O)c2cc(F)ccc12 | -44.5% (active)
O=[N+]([O-])c1ccc(-c2cc(-c3ccc(Nc4nc(Nc5ccc(Cl)cc5)nc(Nc5ccc(Cl)cc5)n4)cc3)no2)cc1 | -63% (active)
CC1(C)OC(=O)C(=Cc2ccccc2Br)C(=O)O1 | 98.5%
CC(C)=CC(=O)C1C(=O)c2ccccc2C1=O | 120%
Cc1cccc2c(=O)c3c(sc12)c(NCCNCCO)nc1ccccc13 | -58.4% (active)
COc1cc(NC(=O)c2cc(O)c(C/C=C(\C)CCC=C(C)C)c(O)c2)cc2c1O[C@]1(C)CC[C@@H](O)C(C)(C)[C@H]1C2 | -7.34% (active)
COc1ccc(C2=NOC(CC(=O)N(CCO)CCO)C2)cc1OC1CCCC1 (stereo not given) | 110%
Cc1ccc(O)c(C(=O)O)c1 | 99.5%
O=[N+]([O-])c1cc([N+](=O)[O-])c(N2CCCC2)cc1NN=C(c1ccc(O)cc1)c1ccc(O)cc1 | 122%
CC1=C[S+](c2ccccc2)c2cccc3cc4ccccc4c1c23 (stereo not given) | -50.3% (active)
COC(=O)Cc1nc(C#N)c(N(C)C)o1 | 99.5%
COc1ccc(-c2nn(-c3cccc(Cl)c3)cc2-c2cc(-c3ccccc3)nc(N)n2)cc1 | 56.3%
CC(C)[C@@]12C[C@@H](OC(=O)[C@H]3CO3)[C@@](C)(O1)[C@@H]1CC[C@@H](C)[C@H]1[C@@H]2OC(=O)/C=C/c1ccccc1 | 67%
CC(O)CN1CC(O)=C(c2nc3ccccc3s2)C1=N (stereo not given) | 93.8%
